From PubChem BioAssay AID504332 (National Center for Advancing Translational Sciences (NCATS), 2011)
Hit rate of the full screen: of about 350,000 compounds, about 31,000 (8.9%) were called active. About 15% were inconclusive and are not listed. This excerpt belongs to a sample that is enriched for actives. A number with no mark means an inactive call. The call rests on the fitted dose curve; in most records, active means well fitted inhibition curve with a large enough effect; inconclusive means small, poorly fitted or top-dose-only effect; inactive means no such curve, though single readings can be large or run the other way.

Molecular target: Histone-lysine N-methyltransferase EHMT2 (Homo sapiens) (UniProt Q96KQ7)
Sequence (Q96KQ7 913-1193 limits assumed): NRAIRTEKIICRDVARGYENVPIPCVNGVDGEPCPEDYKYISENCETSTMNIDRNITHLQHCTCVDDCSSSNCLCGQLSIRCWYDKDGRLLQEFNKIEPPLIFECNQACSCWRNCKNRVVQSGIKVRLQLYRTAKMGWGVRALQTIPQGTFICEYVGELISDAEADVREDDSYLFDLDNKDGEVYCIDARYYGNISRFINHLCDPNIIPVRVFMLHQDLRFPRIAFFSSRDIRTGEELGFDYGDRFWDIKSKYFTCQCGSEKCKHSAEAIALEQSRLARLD
Assay: qHTS Assay for Inhibitors of Histone Lysine Methyltransferase G9a; further: nearly all actives have a fitted effect of over 75% in size
Details: G9a H3K9 monomethylation, AlphaScreen, 2 h; series mostly up to 59 µM; activity, negative = inhibition: at the top concentration
Excerpt: Methylated lysines, on the N-terminal tails of histone proteins serve as epigenetic markers to recruit factors that can then modify local chromatin structure to lead to functional consequences. G9a and other members of the SUV39 family of the SET domain-containing superfamily of histone lysine methyltransferases (HMT) have been identified to specifically methylate Lys9 of histone H3 (H3K9). G9a catalyzes the mono- and di-methylation of H3K9 in mammalian euchromatic regions, where the resulting H3K9me2 is indicative of transcriptional repression. […] The inhibition of G9a will result in transcriptional activation and work synergistically with DNA methyltransferase and histone deacetylase inhibitors, to kill cancer cells. This qHTS assay for identification of G9a inhibitors is a chemiluminescence based AlphaScreen (PerkinElmer). Methylation of biotinylated-histone peptide is measured through specific antibody-based detection, in conjunction with streptavidin-coated donor and anti-IgG antibody-coated acceptor beads. The method is particularly well suited for detection of inhibitors acting by the desired histone peptide competitive mechanism and is applicable to testing other HMTs. Although AlphaScreen has significant advantages with its utility in a variety of epigenetic target assays, the primary screening data provided in this deposition should be used with caution due to the prevalence of screening artifacts. An AlphaScreen counterscreen is highly recommended to be run against any putative actives to eliminate non specific artifacts. Alternatively, one can use other AlphaScreen assays in PubChem to filter out promiscuous hits. Quinn et al. A chemiluminescence-based method for identification of histone lysine methyltransferase inhibitors. Mol Biosyst 6(5): 782-8. 2010. PMID: 20567762 [2] Baell,Holloway. New substructure filters for removal of pan assay interference compounds (PAINS) from screening libraries and for their exclusion in bioassays. J Med Chem. 53(7):2719-40. 2010. PMID: 20131845 NIH Molecular Libraries Probe Production Network [MLPCN] NIH Chemical Genomics Center [NCGC] Structural Genomics Consortium (SGC) NIH Grant: 5U54 MH084681-02
To each well of a 1,536w plate, 2ul of HMT enzyme (final 20nM) were added, using a nanoliter dispenser. The G9a- and GLP-inhibitor BIX-01294 (CID: 25150857) are used as an intraplate control, with a 16-point titration in duplicate. A Kalypsys pin-tool transferred 23nl of library compound solution in DMSO to each well. Following a 15 min incubation of enzyme with compounds at room temperature, 1ul mixture of b-H3K9 peptide substrate (final 500nM) and SAM cofactor (final 20uM) were added. Reactions were allowed to proceed at room temperature for 2 hours. Methylated b-H3K9 peptide product was detected with 0.5 ug/mL rabbit polyclonal anti-monomethyl histone H3K9 antibody (Abcam Inc., Cambridge, MA) and 20 ug/mL each streptavidin-coated donor and anti-rabbit IgG acceptor AlphaScreen beads. Antibody and beads were added in a 1ul dispense, for a final volume of 4ul, and plates were incubated, protected from the light, for 10 min at room temperature. Microplates were then read on an EnVision multilabel plate reader using the 1,536 plate HTS AlphaScreen aperture (excitation time 80 ms, measurement time 240 ms).
On the % scale 0 is the no-effect control and ±100 the full control effect; potency means the concentration at half of the fitted maximal effect.

SMILES | activity, negative = inhibition | Potency
Cc1cccc(C(=O)N2CCCN(C(=O)c3cccc(C)c3)CC2)c1 | -5.03% [at 12.7 µM] | 
Cc1nc(N2CCOCC2)c2c(C(=O)NCc3cccc(Cl)c3)c(C)oc2n1 | -4.17% | 
CCCC1OC23CCCCC2C(C#N)(C#N)C1(C#N)C(=N)O3 (stereo not drawn) |  | 17.8 µM (active)
Cc1ccc(Cl)cc1N1CCN(C(=O)c2cnc3c(-c4ccc(F)cc4)c(C)nn3c2C)CC1 | 7.75% | 
Cc1cc(C)c(S(=O)(=O)n2cc(C(C)C(N)C(=O)O)c3ccccc32)c(C)c1 (stereo not drawn) | 11.6% [at 12.7 µM] | 
Clc1cc(-c2ccc(/C=N/n3cnnc3)o2)ccc1Br | -7.95% | 
Cc1ccc(Cn2c(CNC(=O)Cc3cccc(C)c3)nc3cccnc32)cc1 | 5.94% | 
CCCC1C(=O)N2C(N(C)C)=Nc3ccc(C)cc3N2C1=O (stereo not drawn) |  | 3.55 µM (active)
O=c1onc(-c2cccs2)n1Cc1ccccc1 | 1.14% [at 12.7 µM] | 
CN(C)/N=C/c1cn(-c2ccccc2)nc1-c1cccnc1 |  | 56.2 µM (active)
Cc1ccc(N(CC(=O)NCc2ccc(Cl)cc2)S(=O)(=O)N(C)C)cc1 | 2.2% | 
Cc1cc(NC(=O)c2ccc(-c3ccc(Cl)cc3)o2)cc(-c2nc3ncccc3o2)c1O | 3.7% | 
CC(=O)Nc1ccc(/C=C/C(=O)c2ccccc2)cc1 | -1.87% [at 2.33 µM] | 
CCN(CC)S(=O)(=O)c1cc([N+](=O)[O-])ccc1NNC(=O)Nc1ccccc1 |  | 15.8 µM (active)
O=C(CCNS(=O)(=O)c1ccccc1C(F)(F)F)Nc1ccncc1 | -8.2% [at 12.7 µM] | 
O=[N+]([O-])c1ccc(N2CCNCC2)cc1NCc1cccnc1 | 1.92% | 
O=c1cc(CCl)nc2scc(-c3ccccc3)n12 |  | 50.1 µM (active)
CCCC(=O)N1c2ccc(-c3csc(N)n3)cc2CC1C (stereo not drawn) |  | 70.8 µM (active)
COc1ccc(-c2c3c(=O)n(C)c(=O)n(C)c3c3c(C)nc4ccccc4n23)cc1 | 7.67% | 
Cc1ccc(C(=O)N2CCc3cc(CNC(=O)c4ccc(Br)cc4)ccc32)cc1 | -38.8% | 
CCOc1ccccc1NC(=O)CN1CCCN(Cc2cccc(Cl)c2)S1(=O)=O | 5.41% | 
CC1(C)Cc2c(C#N)c(SCc3nc4ccccc4[nH]3)nc(N3CCOCC3)c2CO1 |  | 39.8 µM (active)
CCOC(=O)c1ccc(NC(=O)Cn2c(=O)cc(C)c3c(C)nn(-c4cccc(F)c4)c32)cc1 | 11.2% | 
O=c1c2cccnc2n(Cc2cccc(F)c2)c(=O)n1Cc1ccccc1Cl | 43.8% | 

SMILES | activity, negative = inhibition | Potency
CCc1cccc(C)c1NC(=S)N(CCCN1CCN(C)CC1)Cc1cccs1 | 112% | 
Cc1cccc(Oc2c([N+](=O)[O-])c(=O)n(C)c3ccccc23)c1 |  | 44.7 µM (active)
CCCC(=O)N(CCc1ccccc1)Cc1nc2ccccc2c(=O)[nH]1 | 10.1% | 
O=C(/C=C(O)/C=C/c1ccc(O)cc1)/C=C/c1ccc(O)cc1 | 1.18% [at 0.501 µM] | 
COc1ccc(CNC(=O)COC(=O)c2c(C)nn(-c3ccccc3)c2C)cc1OC | 4% [at 102 µM] | 
Cc1ccc(-c2csc3nnc(SCC(=O)NCc4ccco4)n23)cc1 |  | 17.8 µM (active)
Cc1cccc(C)c1NC(=O)CNC(=O)C1CCCC1 | 26.8% [at 12.7 µM] | 
CCOC(=O)c1c(NC(=S)Nc2ccccc2C)sc2c1CCC2 | 38.7% | 
COc1ccc(NC(=O)CSC2=Nc3ccccc3C3=NC(CC(=O)NCc4ccccc4OC)C(=O)N23)cc1Cl (stereo not drawn) | -1.6% | 
Cc1cccc(N2CCN(Cc3c(C)n(C)n(-c4ccccc4)c3=O)CC2)c1C | 11.6% [at 12.7 µM] | 
CC1=C(C)CC2C(=O)N(c3cccc4ccccc34)C(=O)C2C1 (stereo not drawn) |  | 7.94 µM (active)
Cc1ccc(N2C(=O)S/C(=C/c3cn(C)c4ccccc34)C2=O)cc1 | 1.11% [at 102 µM] | 
CCCc1[nH]nc2c1C(c1ccc(Br)s1)C(C#N)=C(N)O2 (stereo not drawn) |  | 50.1 µM (active)
C=CCn1c(COc2cccc3cccnc23)nnc1SCC(=O)OC | -28.7% | 
CCOc1ccc(NC(=O)c2ncoc2-c2ccco2)cc1 | 7.16% | 
COc1ccc(CC(=O)OC(C)C(=O)Nc2ccc(S(N)(=O)=O)cc2)cc1 (stereo not drawn) | -8.93% [at 2.33 µM] | 
COc1ccc(-c2cc(C(F)(F)F)n3nc(-c4ccccc4)cc3n2)cc1OC | 33.6% | 
Cc1nonc1C1CCCN1C(=O)c1cc(COc2cccc(C(F)(F)F)c2)on1 (stereo not drawn) | 24.4% [at 102 µM] | 
COC(=O)C1=C(C)Nc2ncnn2C1c1ccco1 (stereo not drawn) | 3.2% [at 12.7 µM] | 
c1cncc(-c2nc(N3CCNCC3)c3ccccc3n2)c1 | 8.14% [at 0.501 µM] | 
C/C(=N\NC(=O)c1ccoc1C)c1ccccc1O | 11.6% [at 102 µM] | 
CCOc1ccc(NC(=O)Cn2c(=O)n(CCCC(=O)NCc3ccc4c(c3)OCO4)c(=O)c3ccccc32)cc1 | -29.8% | 
CCOc1ccc(NS(=O)(=O)c2ccc(C(=O)NC3CCN(Cc4ccccc4)CC3)cc2)cc1 | 17.4% [at 2.33 µM] | 
CN(CC(=O)NNC(=O)CNC(=O)c1ccccc1Cl)S(=O)(=O)c1ccc(Cl)cc1 | 4.73% [at 0.501 µM] | 
